This is an account of results in PubChem BioAssay (NCATS).

Several values for one entry are separate records, joined by “and”; a condition that tells them apart may be missing. Equal entries are not always repeated. Records with an inconclusive call do not appear. For part of these data: Entries with a potency or affinity are not part of this list. Activity calls are given as the source filed them.

The target in assay [1] is T1, Hexokinase-4 (Homo sapiens) + Glucokinase regulatory protein (Homo sapiens) (UniProt P35557+Q14397). In words: qHTS assay for inhibitors of recombinant human GCK-GKRP interaction: ADP-Glo assay (AID 743206; active = well fitted curve in the direction sought with a large enough effect; an effect the other way counts as inactive or inconclusive;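 note: plate controls were DMSO plus enzyme for no effect and no enzyme for full effect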). To be noted: ADP-Glo luminescence, 60 min, 0% = vehicle-only wells with enzyme present; series mostly up to 76.9 µM. The procedure, abridged: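 Pin-transferred compounds meet a 15 nM GST-GCK/15 nM FLAG-GKRP/2 uM S6P mix (dispense concentrations). ATP is then added to 0.4 mM final with 5 mM glucose, and the reaction runs 60 min at room temperature. ADP is quantified luminescently.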
T1 sequence (P35557 whole entry, looked up): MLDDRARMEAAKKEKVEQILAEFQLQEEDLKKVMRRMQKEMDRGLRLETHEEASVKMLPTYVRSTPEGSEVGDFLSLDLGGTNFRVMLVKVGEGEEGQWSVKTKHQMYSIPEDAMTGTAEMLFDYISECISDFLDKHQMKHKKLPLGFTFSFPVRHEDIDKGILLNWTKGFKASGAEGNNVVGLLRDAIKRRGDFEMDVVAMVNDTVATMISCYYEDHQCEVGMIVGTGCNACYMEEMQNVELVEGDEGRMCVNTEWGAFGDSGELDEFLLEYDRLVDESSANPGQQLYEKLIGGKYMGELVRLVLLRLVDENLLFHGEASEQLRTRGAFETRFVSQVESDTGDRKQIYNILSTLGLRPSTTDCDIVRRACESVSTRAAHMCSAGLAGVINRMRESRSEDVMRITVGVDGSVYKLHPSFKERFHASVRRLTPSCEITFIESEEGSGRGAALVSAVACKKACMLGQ
T1 sequence (Q14397 whole entry, looked up): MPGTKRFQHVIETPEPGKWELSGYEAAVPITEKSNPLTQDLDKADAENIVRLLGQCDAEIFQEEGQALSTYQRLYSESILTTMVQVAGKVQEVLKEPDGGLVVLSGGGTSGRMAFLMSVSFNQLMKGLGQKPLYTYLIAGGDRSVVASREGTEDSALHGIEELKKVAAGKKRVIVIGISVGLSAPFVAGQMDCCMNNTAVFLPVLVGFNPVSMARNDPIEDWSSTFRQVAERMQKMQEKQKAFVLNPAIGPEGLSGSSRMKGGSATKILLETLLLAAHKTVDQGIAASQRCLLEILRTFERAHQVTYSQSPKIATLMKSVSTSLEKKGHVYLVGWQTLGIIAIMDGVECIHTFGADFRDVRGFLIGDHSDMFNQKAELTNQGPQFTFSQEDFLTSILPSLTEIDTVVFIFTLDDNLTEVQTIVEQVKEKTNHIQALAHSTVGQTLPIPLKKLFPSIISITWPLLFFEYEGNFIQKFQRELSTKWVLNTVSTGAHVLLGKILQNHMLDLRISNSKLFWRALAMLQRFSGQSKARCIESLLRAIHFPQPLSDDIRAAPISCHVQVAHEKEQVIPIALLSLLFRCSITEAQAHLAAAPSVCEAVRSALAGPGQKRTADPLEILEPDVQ

For assay [2], the target named is T1, Hexokinase-4 (Homo sapiens) + Glucokinase regulatory protein (Homo sapiens). Description: qHTS assay for inhibitors of recombinant human GCK-GKRP interaction: HTRF assay (AID 743207; active = well fitted curve in the direction sought with a large enough effect; an effect the other way counts as inactive or inconclusive;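 note: 0% = DMSO with GCK present and -100% = DMSO wells lacking GCK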). To be noted: recombinant GCK-GKRP HTRF binding, 60 min; series mostly up to 57.5 µM. The procedure, abridged: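 HTRF read-out (ex 320 nm; 615/665 nm emission) after 60 min RT equilibration of 5 nM GST-GCK, 5 nM FLAG-GKRP, 2 uM S6P, compound and anti-FLAG/anti-GST detection antibodies; signal normalized between DMSO wells with and without GCK.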
A general note: Quantitative high-throughput screening tests each substance at several concentrations.

The nature of assay [3]: qHTS Assay for Identifying Gametocytocidal Compounds (AID 743244; active = well fitted curve in the direction sought with a large enough effect; an effect the other way counts as inactive or inconclusive;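 note: % is set by controls: 0 for no effect and ±100 for the full control effect; actives lower the fluorescent signal which means gametocytes are killed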). To be noted: P. falciparum 3D7 stage III-V gametocytes, alamarBlue, 72 h; max response: stronger effect = lower value. The procedure, abridged: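 In this qHTS viability screen, late-stage 3D7 gametocytes are incubated with compound for 72 h, then with alamarBlue for 24 h; reduced resorufin fluorescence marks killing.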

Assay [4] in a line: qHTS profiling of the MIPE4 collection as inhibitors of Plasmodium falciparum (3D7) proliferation (AID 743344).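 Note: scaled between DMSO vehicle wells and 0.29 µM artemisinin as full inhibition.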 To be noted: P. falciparum 3D7 in erythrocytes, SYBR Green DNA fluorescence, 72 h; at 28.5 µM (top of the series) unless noted. The procedure, abridged: (§1)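 Parasite DNA was quantified by SYBR Green I fluorescence (ex 485, em 535 nm) after overnight lysis in saponin/Triton buffer at room temperature. Cultures at 0.3% parasitemia and 2.5% hematocrit were first exposed to compound for 72 h at 37 C; signals were normalised to artemisinin (0.29 uM) and vehicle wells.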

Assay [5] can be described thus: qHTS profiling of the MIPE4 collection as inhibitors of Plasmodium falciparum (DD2) proliferation (Rep 2) (AID 743346). The following applies: P. falciparum Dd2 in erythrocytes, SYBR Green DNA, 72 h; at 28.5 µM (top of the series) unless noted. The procedure, abridged: as §1
A short description of assay [6]: qHTS profiling of the MIPE4 collection as inhibitors of Plasmodium falciparum (HB3) proliferation (AID 743347).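 Note: plate controls were DMSO vehicle wells for no effect and artemisinin wells for full effect.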 To be noted: P. falciparum HB3 in erythrocytes, SYBR Green DNA, 72 h; at 28.5 µM (top of the series) unless noted. The procedure, abridged: as §1
The conditions of assay [7]: Ebola virus entry assay, green fluorescence channel.
For assay [8] the following is noted: Ebola virus entry assay, blue channel fluorescence.
For assay [9] the following is noted: Ebola virus entry assay, green fluorescence channel. The source holds these as a separate data set.
The conditions of assay [10]: Ebola virus entry assay, ratio channel readout.
For assay [11] the following is noted: Ebola virus entry assay, blue channel fluorescence. This is another data set of the same source.
The conditions of assay [12]: Ebola virus entry assay, ratio channel.
Assay [13] can be described thus: qHTS profiling for inhibitors of Plasmodium falciparum (3D7) proliferation (AID 743322).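 Note: infected erythrocytes exposed to compound for 72 h before lysis; 100% = DMSO vehicle wells and 0% = 0.29 µM artemisinin.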 To be noted: P. falciparum 3D7 proliferation; at 28.7 µM (top of the series). The procedure, abridged:
as §1

Assay [14] can be described thus: qHTS profiling for inhibitors of Plasmodium falciparum (DD2) proliferation (AID 743323). The following applies: lower = more inhibition; at 28.7 µM (top of the series). The procedure, abridged:
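P. falciparum Dd2-infected erythrocytes (0.3% parasitemia, 2.5% hematocrit) exposed 72 h at 37 C, 5% CO2. Lysis with SYBR Green, overnight at room temperature, fluorescence 485/535 nm; normalized to 0.29 uM artemisinin and DMSO.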

Assay [15] in a line: qHTS profiling for inhibitors of Plasmodium falciparum (HB3) proliferation (AID 743324; active = well fitted curve in the direction sought with a large enough effect; an effect the other way counts as inactive or inconclusive;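 note: 100% = DMSO vehicle wells and 0% = artemisinin-treated control wells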). The following applies: Plasmodium falciparum HB3 blood-stage proliferation; at 28.7 µM (top of the series). The procedure, abridged:
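SYBR Green fluorescence (485 ex/535 em) of lysed cultures, incubated overnight at room temperature in the dark, quantifies parasite DNA. Infected erythrocytes at 0.3% parasitemia and 2.5% hematocrit were exposed 72 h; values normalized to DMSO and 0.29 uM artemisinin controls.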

Assay [16] is described as follows: qHTS profiling of the MIPE4 collection as inhibitors of Plasmodium falciparum (DD2) proliferation (AID 743345). The following applies: P. falciparum Dd2 in erythrocytes, SYBR Green DNA, 72 h; at 28.5 µM (top of the series) unless noted. The procedure, abridged:
as §1
Throughout, for efficacy: 0% is about no effect.

For orientation: AC50 means the concentration at which the activity in the assay is half-maximal. For `COc1ccc(C(CN(C)C)C2(O)CCCCC2)cc1` (stereo not given), the result in assay [1], in assay [2], in [8], in assay [9], in assay [10] and in assay [12] was inactive. Also, in assay [3], the max response is 4.64% (inactive) and 5.5% (inactive). Moreover, the parasite growth, % of DMSO control in assay [4] was found to be 21.1%. In addition, the parasite growth, % of control (lower = inhibition) in [5] was determined as 42.9%. The compound also had a growth, % of control in assay [6] of 60.2%. Besides, the efficacy in [7] was 55.6% (inactive). The AC50 in assay [11] was 35.5 µM (active).

As to `Oc1cn2c(n1)Nc1ccc(Cl)c(Cl)c1C2`, in [13], the remaining parasite growth % (stronger effect = lower value) is 107%. In assay [14], this compound showed an activity, percent of control of 97.1%. This compound came in with a remaining proliferation (% of control), lower = more inhibition in assay [15] of 97.7%. The efficacy in assay [7] is -19.4% (inactive). The result in assay [8], in assay [9], in assay [10], in [11] and in assay [12] was inactive.

Take `CCOC(=O)C1(c2ccccc2)CCN(CCC(C#N)(c2ccccc2)c2ccccc2)CC1`: in [3], the max response is 18.9% (inactive) and -7.07% (inactive). In addition, in assay [7], the efficacy is -34.7% (inactive). The compound was classed as inactive in assay [8], in assay [9] and in [10]. Besides, the AC50 in assay [11] was 14.1 µM (active); in [12] it was 10 µM (active).

For `O=P1(NCCCl)OCCCN1CCCl` (stereo not given), in [3], the max response was 4.6% (inactive). The parasite growth, % of DMSO control in assay [4] is 62.8%. The parasite growth, % of control (lower = inhibition) in assay [5] was 110%. The growth, % of control in assay [6] turned out to be 107%. For the same compound, the efficacy in assay [7] was 14.4% (inactive). For the same compound, the call in assay [8], in assay [9], in [10] and in assay [11] was inactive.

Take `O=C1CC[C@@]2(O)[C@H]3Cc4ccc(O)c5c4[C@@]2(CCN3CC2CC2)[C@H]1O5`: the max response in [3] was 19% (inactive). This compound had a parasite growth, % of DMSO control in [4] of 94.1%. The parasite growth, % of control (lower = inhibition) in assay [5] was 64.4%. In [6], this compound gave a growth, % of control of 83.3%. The efficacy in assay [7] was -27.7% (inactive). The compound was classed as inactive in assay [8], in assay [9], in assay [10], in assay [11] and in assay [12].

Take `Cc1cc2c(s1)Nc1ccccc1N=C2N1CCN(C)CC1`: the parasite growth, % of DMSO control in [4] is 97.1%. In addition, the parasite growth remaining, % of DMSO control (lower = more inhibition) in assay [16] amounted to 94.5%. In addition, the parasite growth, % of control (lower = inhibition) in assay [5] turned out to be 49.7%. This compound returned a growth, % of control in assay [6] of 101%. Further, in [7], the efficacy is 36% (inactive). Moreover, the compound was classed as inactive in assay [8], in [9], in [10], in assay [11] and in assay [12].

For `O=C(OC1C[C@H]2CC[C@@H](C1)[N+]21CCCC1)C(O)(c1ccccc1)c1ccccc1` (stereo not given in full), the parasite growth, % of DMSO control in assay [4] is 32.2%. For the same compound, in assay [16], the parasite growth remaining, % of DMSO control (lower = more inhibition) turned out to be 48.3%. In assay [5], the parasite growth, % of control (lower = inhibition) is 30.4%. The efficacy in assay [7] was 12.9% (inactive). Also, the result in assay [8], in assay [9], in [10], in assay [11] and in assay [12] was inactive.

On to `Cc1ccnc2c1NC(=O)c1cccnc1N2C1CC1`, for which the parasite growth, % of DMSO control in assay [4] came out at 358%. Also, the parasite growth remaining, % of DMSO control (lower = more inhibition) in assay [16] is 112%. The parasite growth, % of control (lower = inhibition) in assay [5] is 83.7%. Moreover, the growth, % of control in assay [6] came to 600%. Further, in [7], the efficacy is 25.7% (inactive). The outcome in assay [8], in assay [9], in [10] and in assay [11] was inactive.
